Sfp PPTase inh = inhibitors of Bacillus subtilis Sfp phosphopantetheinyl transferase. Biochemical Sfp PPTase activity, qHTS. Potency, µM, for the others: largest response in the series, negative = inhibition, most hits filed as inhibitors. hit rate 3.5% among 310,000. AID 1490;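 further: the enzyme is Sfp with the accession as filed and its product quenches rhodamine fluorescence; potency means the concentration at half of the fitted maximal effect; 0% = enzyme reaction without inhibitor and -100% = no enzyme wells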
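After 15 min at room temperature with compound, 15 nM Sfp received 5 uM rhodamine-CoA plus 12.5 uM BHQ-2-ybbR (50 mM Hepes pH 7.6, 10 mM MgCl2). Rate came from the fluorescence difference over 30 min, ex 525/em 598 nm.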
VDR inhibitor = inhibitors of human vitamin D receptor; P11473; VDR-SRC2-3 peptide fluorescence polarization, 2 h; Potency, µM, for inactives: max response, negative = inhibition, most hits filed as inhibitors; hit rate 0.93% among 400,000; further: potency means the concentration at half of the fitted maximal effect; on the % scale 0 is the no-effect control and ±100 the full control effect
Target sequence (P11473 whole entry, looked up): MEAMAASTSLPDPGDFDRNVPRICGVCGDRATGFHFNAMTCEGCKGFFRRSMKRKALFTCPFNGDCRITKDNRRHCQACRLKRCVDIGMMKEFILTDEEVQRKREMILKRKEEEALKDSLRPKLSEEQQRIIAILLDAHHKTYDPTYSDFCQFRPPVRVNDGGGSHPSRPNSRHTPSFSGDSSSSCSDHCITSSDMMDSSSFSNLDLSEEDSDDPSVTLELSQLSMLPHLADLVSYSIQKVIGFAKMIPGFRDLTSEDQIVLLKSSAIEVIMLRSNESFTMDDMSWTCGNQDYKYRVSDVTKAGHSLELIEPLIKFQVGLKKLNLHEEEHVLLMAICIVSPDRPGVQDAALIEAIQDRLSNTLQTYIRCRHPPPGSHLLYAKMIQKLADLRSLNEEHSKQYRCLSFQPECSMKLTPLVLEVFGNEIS
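FP read-out; VDR + SRC2-3 coactivator peptide; 23 nl compound by pintool; 2 h RT incubation; reagents held at 4 deg C, protected from light.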
G9a inh = G9a (human) methyltransferase inhibition; Q96KQ7; G9a H3K9 monomethylation, AlphaScreen, 2 h; Potency, µM (series often up to 102 µM), inactives show top-dose activity, negative = inhibition, actives largely listed as inhibitors; hit rate 8.8% among 350,000; further: potency means the concentration at half of the fitted maximal effect; on the % scale 0 is the no-effect control and ±100 the full control effect; nearly all actives have a fitted effect of over 75% in size
Target sequence (Q96KQ7 913-1193 limits assumed): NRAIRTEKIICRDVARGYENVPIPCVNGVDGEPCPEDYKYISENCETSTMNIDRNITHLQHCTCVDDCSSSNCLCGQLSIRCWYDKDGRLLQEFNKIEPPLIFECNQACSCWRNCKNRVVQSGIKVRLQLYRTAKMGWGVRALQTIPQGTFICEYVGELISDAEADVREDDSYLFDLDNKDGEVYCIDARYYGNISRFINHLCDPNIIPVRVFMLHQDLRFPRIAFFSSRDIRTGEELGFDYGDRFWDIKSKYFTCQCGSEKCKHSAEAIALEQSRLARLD
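Using a bead-based AlphaScreen, monomethylated H3K9 product from 2 h room-temperature reactions (G9a 20 nM, peptide 500 nM, SAM 20 uM) was detected with 0.5 ug/mL rabbit anti-H3K9me1 antibody.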
Glioma ERSR ind = ER stress response induction in glioma; Potency, µM, without a hit: top-dose activation, hits mostly activators; hit rate 0.02% among 420,000; U87-MG GRP78 promoter luciferase reporter, 16 h; further: potency means the concentration at half of the fitted maximal effect; series mostly up to about 76 µM; % of control where 0% means no effect; nearly all actives have a fitted effect of over 35% in size
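ERSR induction read as luciferase luminescence (Bright-Glo, 10 min at room temperature) in stably transfected human U87-MG glioma cells exposed to compounds for 16 h, using GRP78 as sensor.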
ALOX12 inh = ALOX12 (human) lipoxygenase inhibition; purified 12hLO, xylenol orange hydroperoxide absorbance; P18054; Potency, µM (titrated, usually from 108 µM), without a hit: at the highest dose activity change, negative = inhibition, hits mostly inhibitors; hit rate 1.1% among 580,000; AID 1671190; further: potency means the concentration at half of the fitted maximal effect; on the % scale 0 is the no-effect control and ±100 the full control effect
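Hydroperoxide product was detected by ferrous iron/xylenol orange as the 573 to 405 nm absorbance ratio. Arachidonic acid at 40 uM (final) was turned over for 30 min at room temperature by 150 nM human 12hLO, pH 7.0 Hepes buffer, after 15 min compound preincubation.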
USP1 UbRho = USP1-UAF1 deubiquitinase inhibition validated. hit rate 50% among 50. Ub-Rhodamine cleavage, fluorescence kinetic read. shares compounds with VDR inhibitor. Potency, µM (series often up to 114 µM), for the others: top-dose activity change, negative = inhibition, hits mostly inhibitors
VDR inh confirm = confirmation of human vitamin D receptor inhibitors; shares compounds with VDR inhibitor; VDR-coactivator inhibition assay, qHTS confirmation; Potency, µM, hits mostly inhibitors; hit rate 89% among 840; further: potency means the concentration at half of the fitted maximal effect
VDR FP fluor = VDR (human) coactivator binding inhibition, fluorescein polarization. shares compounds with VDR inhibitor. VDR-coactivator binding, fluorescein fluorescence polarization. Potency, µM (titrated, usually from 57.1 µM), inactives show at the highest dose activity change, negative = inhibition, actives largely listed as inhibitors. hit rate 48% among 840. AID 602200; further: potency means the concentration at half of the fitted maximal effect
VDR bla reporter = VDR (human) inhibition, cell-based beta-lactamase validation; shares compounds with VDR inhibitor; VDR beta-lactamase reporter cells, FRET ratio; cells co-treated with VDR agonist LG190178; Potency, µM (series often up to 46.1 µM), for inactives: at the top dose activity change, negative = inhibition, actives largely listed as inhibitors; hit rate 23% among 840; AID 602202; further: potency means the concentration at half of the fitted maximal effect; on the % scale 0 is the no-effect control and ±100 the full control effect
VDR cytotox = cell toxicity, VDR inhibitor hit counter-screen; cytotoxicity counter-screen, cell viability, qHTS; hit rate 18% among 840; shares compounds with VDR inhibitor; Potency, µM (top dose mostly 48.3 µM), inactives show at the highest dose activity change, negative = cytotoxicity, actives largely listed as cytotoxic; AID 602204;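 further: potency means the concentration at half of the fitted maximal effect; plate controls were DMSO for no effect and high-concentration cycloheximide for full effect; nearly all actives have a fitted effect of over 75% in size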
Active calls of the source: *; u = inconclusive; x = no result given; ! = a repeat was not active; [ ] = dose if it differs, or a comment. This excerpt belongs to a sample that is enriched for hits. The call rests on the fitted dose curve; in most records, active means well fitted curve in the direction sought with a large enough effect; inconclusive means small, poorly fitted or top-dose-only effect, or another doubt; inactive means no such curve, though single readings can be large; an effect the other way counts as inactive or inconclusive.

SMILES | Sfp PPTase inh | VDR inhibitor | G9a inh | Glioma ERSR ind | ALOX12 inh | VDR inh confirm | VDR FP fluor | VDR bla reporter | VDR cytotox | others
NC(=O)COc1ccc(/C=C2\C(=O)ON=C2c2ccccc2)cc1 | x | u | 16%[12.7 µM] | -10% | 7.1µM* | 8.9* | 13µM* | u | u
Cc1ccccc1-c1noc(CN(C)C(C)c2cc3ccccc3o2)n1 (stereo not drawn) | x | x | x | x | 13% | x | x | x | x
Cc1ccccc1OCc1nc2ccc(S(=O)(=O)N3CCOCC3)cc2[nH]1 | 40µM* | 40µM* | 3.5µM* | -2% | -30% | 21* | u | 21% | 38%
Nc1ccc2c(c1)C(=O)C(=O)c1ccccc1-2 | 13% | 20µM* | 6%[0.501 µM] | -15% | u | 6.7* | u | 4.1µM* | 2.9µM*
COc1cccc(-c2nc3cc4c(cc3cc2CN2CCSCC2)OCO4)c1OC | x | x | x | x | 78% | x | x | x | x
Cc1ccc2c(c1)C(=O)C(=O)N2Cc1ccc(C(F)(F)F)cc1 | x | 25µM* | x | -1% | 0% | 17* | 10µM* | -9% | u
O=C1ON=C(c2ccccc2)/C1=C/c1ccc(-c2ccccc2[N+](=O)[O-])o1 | u | 35µM* | 7.1µM* | -12% | 4µM* | 7.5* | u | 16µM* | 23µM*
O=C(NC1(O)C(=O)c2ccccc2C1=O)c1ccccc1 | u | u | 45µM* | -1% | 32µM* | 1* | 1µM* | 6% | 12%
CCOC(=O)N1C(=O)[C@](CC)(c2ccccc2)N1C(=O)OCC | -19% | 79µM* | x | -3% | 155% | u | u | 21% | -5%
CCCS(=O)(=O)c1nc(S(=O)(=O)c2ccc(C)cc2)c(N2CCCC2)s1 | 6% | 6% | 8%[12.7 µM] | -1% | -8% | x | x | x | x
Cc1ccc(CN2C(=O)C(=O)c3cc(Br)cc(C)c32)cc1 | x | 18µM* | 11µM* | -9% | 14µM* | 7.1* | 10µM* | -10% | -2%
CC(=O)n1cc(Nc2ccc([N+](=O)[O-])cc2)c2ccccc21 | 4% | -4% | -37% | -5% | u | x | x | x | x
C=CCn1c(C)cc(C(=O)COc2ccc(N(C)S(=O)(=O)c3ccc(NC(C)=O)cc3)cc2)c1C | x | -5% | x | -6% | 5% | x | x | x | x
COc1ccccc1N1CCN(C(=O)c2cc(C(=O)N3CCN(c4ccccc4OC)CC3)cc([N+](=O)[O-])c2)CC1 | 12% | -8% | x | 0% | -3% | x | x | x | x
O=C(Oc1ccc(Br)cc1C(=O)/C=C/c1ccccc1F)c1ccco1 | x | 45µM* | x | -12% | 14% | u | 7.1µM* | -9% | u
CCCN1CCN(CC(=O)Nc2cc(OCC)ccc2OCC)CC1 | -22% | -16% | u | -2% | -17% | x | x | x | x
CSCC[C@H](NC(=O)[C@@H]1Cc2ccccc2CN1)C(=O)NC1CCCC1 | -5% | 15% | x | 0% | 12% | x | x | x | x
CCOc1ccccc1C1N=C(c2ccc(OC)cc2)CC(c2ccccc2O)N1 (stereo not drawn) | -1% | u | u | u | -24% | u | u | u | 3%
CC(C)N1CC2CCC(C1)N2Cc1ccc(-c2ccsc2)cc1 | x | x | x | x | 5%[6.33 µM] | x | x | x | x
CCCS(=O)(=O)c1ncc(Cl)c(C(=O)Nc2sc3c(c2C(=O)NCC)CCCC3)n1 | x | x | x | -5% | x | 3.2* | u | 5.8µM* | u
O=C(Nc1ccccc1C(=O)N1CCN(Cc2ccccc2)CC1)c1ccc(F)cc1 | 11% | 10% | -9%[12.7 µM] | -2% | -1% | x | x | x | x
Cc1ccc(NC(=O)c2nc(S(=O)(=O)Cc3ccccc3F)ncc2Cl)cc1 | x | x | x | -11% | x | 1.6* | 1.4µM* | 16µM* | u
COc1cc(N[C@@H](C)CCCN)c2ncccc2c1 | 2% | 5% | u | -12% | x | x | x | x | x | USP1 UbRho=20µM*
COc1ccc(/C=C2/C(=O)ON=C2c2ccccc2)cc1OC | 35µM* | 40µM* | 7%[0.501 µM] | -15% | u | 21* | u | -3% | -7%
O=C1Nc2ccccc2/C1=C\C(=O)c1ccccc1 | u | u | 25µM* | -13% | u | 8.9* | 3.5µM* | u | u
SMILES | Sfp PPTase inh | VDR inhibitor | G9a inh | Glioma ERSR ind | ALOX12 inh | VDR inh confirm | VDR FP fluor | VDR bla reporter | VDR cytotox | others
COC(=O)c1c(NC(C)=O)sc(C)c1C | 6% | -4% | -4% | -6% | 1% | x | x | x | x
CC(C)OC(=O)CSc1nnc(-c2ccncc2)n1N | 6% | -5% | 12% | -3% | 0% | x | x | x | x
Cc1ccc(C(=O)/C=C/c2cc(Br)cc(Br)c2O)o1 | u | 8.9µM* | 35µM* | -3% | u | 3.8* | u | u | -17%
CCCNC(=O)C1CCN(Cc2cc3ccccc3n2Cc2ccccc2)CC1 | x | -2% | -1%[59 µM] | -4% | -26% | x | x | x | x
NC(=O)c1c(N)sc2c1CCCCC2 | 22µM* | 79µM* | 8.9µM* | 3% | -7% | 18* | 14µM* | -1% | -8%
COCCN1CCC2(CCC1=O)CCN(C(=O)Nc1ccc(C(=O)OC)cc1)CC2 | x | x | x | x | 3% | x | x | x | x
CCOc1cc(/C=C\[N+](=O)[O-])ccc1OCC(=O)N1CCOCC1 | 40µM* | 28µM* | 10µM* | -13% | 7% | 27* | u | u | u
CC(=O)Nc1ccc(NC(=O)c2c[nH]c3ccccc23)cc1 | x | x | x | x | 9% | x | x | x | x
[O-]/[N+](=C\c1ccccc1)c1ccc(Br)cc1 | x | 25µM* | 9%[2.33 µM] | -1% | 0% | 3.8* | u | 7% | 8%
O=C(CCN1CCc2ccccc2CC1)c1ccc2c(c1)OCCO2 | 40µM* | u | 2.2µM* | -8% | -19% | 13* | 11µM* | u | u
Cc1ccccc1NC(=O)c1sc(N)c(C#N)c1C | x | x | x | x | 8% | x | x | x | x

Source: PubChem BioAssay
